# Assay outcomes (PubChem)
# DT40 TDP1 no CPT: qHTS for Inhibitors of human tyrosyl-DNA phosphodiesterase 1 (TDP1): qHTS in cells in absence of CPT | 420,000 compounds, 15% hits | DT40 Tdp1-/- hTDP1 cells, no CPT, ATP luminescence, 48 h | Potency, µM (series often up to 46.2 µM), inactives show at the highest dose activity change, negative = growth inhibition, usual class: inhibitors; also: potency is read from the fitted curve at half-maximal effect; nearly all actives have a fitted effect of over 55% in size
#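 Readout: luminescence from CellTiter-Glo after 30 min in the dark at RT. Cells: DT40 Tdp1-/- with stable hTDP1, 400/well. Exposure: compounds alone, ≥48 hr, 37 °C.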
# HT1080-NT tox: qHTS for induction of synthetic lethality in tumor cells producing 2HG: qHTS for the HT-1080-NT fibrosarcoma cell line | 360,000 compounds, 1.6% hits | AID 686970, 2013 | HT-1080-NT fibrosarcoma viability, CellTiter-Glo ATP luminescence, 48 h | Potency, µM (series often up to 46.1 µM), for the others: at the top dose activity, negative = less viability, most hits filed as cytotoxic;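 also: NT is the 2HG producing partner of a matched IDH1 knockdown line; potency is read from the fitted curve at half-maximal effect; 0% = DMSO-treated cells and -100% = media-only wells without cells; nearly all actives have a fitted effect of over 55% in size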
#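 HT-1080-NT; 750 cells/well; 5% FBS RPMI; 48 h compound, 37 degrees C; CellTiter-Glo luminescence; curve fitting and curve-class assignment.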
# HT1080 IDH1KD tx: qHTS for induction of synthetic lethality in tumor cells producing 2HG: qHTS for the HT-1080-IDH1KD cell line | HT-1080 IDH1 knockdown viability, ATP luminescence, 48 h | Potency, µM (highest dose often 46.1 µM), for inactives: at the top dose activity, negative = toxicity, most hits filed as cytotoxic | AID 686971, 2013 | 360,000 compounds, 2% hits;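 also: potency is read from the fitted curve at half-maximal effect; 0% = DMSO wells and -100% = cell-free medium wells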
#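 In this qHTS, HT-1080 cells depleted of IDH1 are exposed for 48 h at 37 °C to compound titrations. Toxicity is scored from CellTiter-Glo luminescence, with DMSO as full viability and medium alone as none.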
# IL1B secr inh: qHTS for Inhibitors of Inflammasome Signaling: IL-1-beta AlphaLISA Primary Screen; 360,000 compounds, 4.7% hits; activity change, % at 57.5 µM; THP-1 LPS/ATP IL-1B secretion, AlphaLISA, 16 h; stronger effect = lower value; AID 743279, 2014; in the data active = activity change below about -50%; inconclusive = mostly about -30% to -49%
#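 THP-1 cells pretreated 1 hr with compounds (up to 57.5 uM final), then stimulated with LPS (250 ng/mL final) plus ATP (1.25 mM final); secreted IL-1B measured by AlphaLISA after 16 hr, decreased signal indicating inhibition.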
# DT40 TDP1 CPT: qHTS for Inhibitors of human tyrosyl-DNA phosphodiesterase 1 (TDP1): qHTS in cells in presence of CPT | Potency, µM (highest dose often 46.2 µM), for the others: at the highest dose activity change, negative = growth inhibition, actives largely listed as inhibitors | 420,000 compounds, 12% hits | chicken DT40 Tdp1-/-;hTDP1 cells + 20 nM CPT, ATP luminescence, 48 h; also: potency is read from the fitted curve at half-maximal effect; nearly all actives have a fitted effect of over 55% in size
#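 Cell growth measured by CellTiter-Glo luminescence after a minimum 48 h, 37 C compound exposure with 20 nM CPT in Tdp1-knockout DT40 cells stably expressing hTDP1, seeded 400/well; qHTS titration format.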
# * marks the source's active call; other numbers are inactive results; u = inconclusive; x = no result given. The list is not random: actives were taken first. Their share in the collection is about 19%. Unless noted, calls follow the shape of the dose curve; as a rule, active = well fitted curve in the direction sought with a large enough effect; inconclusive = small, poorly fitted or top-dose-only effect, or another doubt; inactive = no such curve, though single readings can be large; an effect the other way counts as inactive or inconclusive. Unless noted, % is scaled to controls: 0 for no effect and ±100 for the full control effect.
SMILES,DT40 TDP1 no CPT,HT1080-NT tox,HT1080 IDH1KD tx,IL1B secr inh,DT40 TDP1 CPT
COc1ccccc1C(=O)NCC(=O)NC1CCCc2ccccc21 (stereo not drawn),u,-2%,-1%,29,u
Cc1cccc(-c2noc(-c3ccc(N4CCN(C)CC4)c([N+](=O)[O-])c3)n2)c1,23µM*,x,x,x,u
COc1ccc(-c2cc(C(F)(F)F)n3nc(C(=O)NCCCn4ccnc4)cc3n2)cc1,u,-2%,-1%,-59*,-30%
NC(=O)c1sc2nc3c(c(-c4ccco4)c2c1N)CCC3,14µM*,0%,-26%,-80*,u
CCOc1ccc(N(C(C)C(=O)N/N=C(\C)c2cccc(NC(=O)c3ccccc3)c2)S(C)(=O)=O)cc1 (stereo not drawn),18µM*,-3%,-2%,u,18µM*
COc1ccc(-c2cc(C)no2)cc1S(=O)(=O)NCc1cccs1,15µM*,x,x,x,15µM*
COc1ccc(C2C=C(c3ccccc3)Nc3nc(NC(=O)/C=C/c4ccc(Cl)cc4)nn32)cc1 (stereo not drawn),12µM*,x,x,x,15µM*
CCc1ccc(-c2nc(CSCC(=O)NCc3ccccc3OC)c(C)o2)cc1,16µM*,x,x,x,21µM*
Cc1ccc(NC(=O)CSc2nc(-c3ccco3)nc3cc(=O)[nH]n23)c(Cl)c1,11%,u,0%,0,-8%
CC(C)N1CCC(C)(C(=O)Nc2cccc(Oc3ccccc3)c2)C1 (stereo not drawn),u,u,-14%,5,u
Cc1cccc(N2CCN(C(=O)c3ccc4c(c3)N(Cc3cccc(Cl)c3)C(=O)c3ccccc3S4=O)CC2C)c1 (stereo not drawn),6.5µM*,x,x,x,5.8µM*
CCOC(=O)c1cnc(-n2nc(C)cc2C)nc1NC1CCCCC1,5.2µM*,u,-15%,-100*,4.6µM*
Cc1nn(Cc2ccccc2)c2sc(C(=O)N3CCN(Cc4ccc5c(c4)OCO5)CC3)cc12,u,u,u,u,16µM*
Cc1ccc(C(C)C)c(OCCCn2ccnc2C)c1,29µM*,-11%,-1%,-16,16µM*
Cc1cc(=O)[nH]c(N/N=C/c2c[nH]c3ccccc23)n1,u,1%,-2%,14,u
COCC(C)n1c(C)cc(C(=O)COC(=O)c2c(C)nn(-c3ccccc3)c2C)c1C (stereo not drawn),u,-1%,-3%,-56*,u
O=c1cc(-c2ccccc2)nc(N2CCN(Cc3ccccc3)CC2)[nH]1,21µM*,-3%,-1%,-5,18µM*
CC(=O)c1c(C)[nH]c(C(=O)OCC(=O)NCCC2=CCCCC2)c1C,u,-11%,-26%,6,u
OCCCCNCc1ccc(OCc2ccccc2)cc1,u,-4%,-8%,-1,u
COc1ccc(C2OC(=O)CC2C(=O)NCc2ccccc2Cl)cc1OC (stereo not drawn),u,-11%,-5%,-4,-2%
Cc1ccc(S(=O)(=O)N2C[C@@H](C)[C@]3(C2)[C@H](O)[C@H](OC(=O)NCc2ccccc2F)C[C@H]2C(=O)N(c4ccccc4)C(=O)[C@H]23)cc1,u,-9%,-12%,0,u
O=C(c1cc(-c2cccc(O)c2)on1)N1CCN(C(c2ccccc2)c2ccccc2)CC1,13µM*,u,u,-53*,21µM*
NCC12CC3CC(C1)CC(c1ccc(Br)cc1)(C3)C2,15µM*,u,u,-77*,21µM*
